The source of these data is PubChem BioAssay (Tox21).

Assay [1] is described as follows: qHTS assay to identify small molecule agonists of the estrogen receptor alpha (ER-alpha) signaling pathway in the presence of an antagonist - cell viability counter screen (AID 1259386).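 Further: series mostly up to about 92 µM; cells exposed to compounds for 22 h at 37 °C before the viability read; nearly all actives have a fitted effect of over 30% in size.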 The procedure, abridged: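 In this counter screen, compound effects on VM7Luc4E2 viability were tested in the presence of the antagonist ICI-182,780 at 10.0nM final. Compounds were dosed at 15 concentrations, exposure lasted 22hr, and the CellTiter-Fluor signal was read.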
In general terms: qHTS replaces the single test concentration by a dilution series.

For assay [2], the target named is Progesterone receptor (Homo sapiens) (UniProt P06401). Description: qHTS assay to identify small molecule agonists of the progesterone receptor (PR) signaling pathway (AID 1346784; calls by dose curve; further: nearly all actives have a fitted effect of over 30% in size). The procedure, abridged:
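Agonist qHTS: compounds pinned onto 3,000 PR-UAS-bla HEK 293T cells per well in charcoal-stripped serum medium, 16hr at 37C, then beta-lactamase activity measured by LiveBLAzer FRET fluorescence after 2 hours at room temperature.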

For assay [3] the target is unchanged. Briefly: qHTS assay to identify small molecule antagonists of the progesterone receptor (PR) signaling pathway (AID 1346795; active means well fitted inhibition curve with a large enough effect in the signal ratio in the repeat runs, not every such curve was filed as active; the % refers to the signal ratio; further: potency means the concentration at half of the fitted maximal effect). The procedure, abridged: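 Antagonist mode with agonist R5020 at 1 nM final and 16 hr incubation at 37C. Reporter was beta-lactamase driven by UAS in HEK293T (PR-UAS-bla), 2% charcoal-stripped serum; signal from LiveBLAzer FRET substrate, 2 hr at room temperature.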

Assay [4] is described as follows: qHTS assay to identify small molecule antagonists of the progesterone receptor (PR) signaling pathway - cell viability counter screen (AID 1346798). Further: series mostly up to about 92 µM; nearly all actives have a fitted effect of over 50% in size. The procedure, abridged: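 Cytotoxicity read as CellTiter-Glo luminescence (30 min, room temperature) in the same wells as the beta-lactamase readout. HEK293T PR-UAS-bla cells in charcoal-stripped 2% FBS received compound and R5020, then 16 h at 37C, 5% CO2.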

The nature of assay [5]: qHTS assay to identify small molecule agonists of the progesterone receptor (PR) signaling pathway - cell viability counter screen (AID 1346799; calls by dose curve; further: nearly all actives have a fitted effect of over 45% in size). The procedure, abridged:
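Cytotoxicity measured by CellTiter-Glo luminescence (30 min, RT) in the same wells as the PR beta-lactamase agonist read. Those HEK293T cells had 16 h compound treatment at 37 C in 2% charcoal-stripped FBS medium.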

Assay [6] is described as follows: qHTS assay to identify small molecule antagonists of the TGF-beta/Smad signaling pathway - cell viability counter screen (AID 1346824). Further: nearly all actives have a fitted effect of over 50% in size. The procedure, abridged: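 SBE-bla HEK 293T cells were plated overnight at 37 C, then given compounds in DMSO plus TGF-beta1 (added as 0.25 ng/mL solution) for 5 hr. After the bla read, CellTiter-Glo was added to the same wells and luminescence read after 30 min at room temperature.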

Assay [7] can be described thus: qHTS assay to identify small molecule agonists of the TGF-beta/Smad signaling pathway - cell viability counter screen (AID 1346829). Further: top concentration of the series differs between compounds; nearly all actives have a fitted effect of over 45% in size. The method, boiled down:
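Tox21 qHTS format: SBE-bla HEK 293T cells treated with DMSO-dissolved compounds for 5 hr; CellTiter-Glo luminescence after 30 min at room temperature.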

Assay [8] in a line: qHTS assay to identify small molecule agonists of the TGF-beta/Smad signaling pathway (AID 1346859; active means well fitted activation curve with a large enough effect in the signal ratio in the repeat runs, not every such curve was filed as active; the % refers to the signal ratio; further: series mostly up to about 77 µM). The procedure, abridged: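 Fluorescence (ex 405 nm; em 460 and 530 nm) was read 2 h after LiveBLAzer FRET substrate at RT. The preceding compound treatment of overnight-plated SBE-bla HEK293T cells lasted 5 h at 37 C.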
The target of assay [9] is Thyrotropin-releasing hormone receptor (Homo sapiens) (UniProt P34981). Description: qHTS assay to identify small molecule antagonists of the thyrotropin-releasing hormone receptor (TRHR) signaling pathway (AID 1346877; active means well fitted inhibition curve with a large enough effect in the repeat runs, not every such curve was filed as active; further: series mostly up to about 51 µM). The method, boiled down:
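Kinetic fluorescence (3 min, 1 s resolution) following stimulation with TRH at 1 nM final; HEK293 cells bearing human TRHR; 5 min compound preincubation at RT; concentration-response over 15 points, triplicates.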

Assay [10] shares this target. Briefly: qHTS assay to identify small molecule agonists of the thyrotropin-releasing hormone receptor (TRHR) signaling pathway (AID 1346891; calls by dose curve; further: series mostly up to about 58 µM). The method, boiled down: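 Agonist-mode intracellular calcium readout: kinetic fluorescence over 3 min at 1 s intervals after compound addition to TRHR-HEK293 cells (18 h seeded, 2 h dye-loaded at 37 C). Fifteen concentrations, triplicates.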

A short description of assay [11]: Caspase-3/7 induction in HepG2 cells by small molecules, qHTS assay (AID 1346978). Further: nearly all actives have a fitted effect of over 15% in size. The method, boiled down: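 Wild-type HepG2 cells (2,000/well) were settled 5 h at 37 C, 5% CO2, then exposed to compounds in DMSO for 17 h. Caspase-3/7 activity was read by luminescence 30 min after adding Caspase-Glo 3/7 reagent at room temperature.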
A short description of assay [12]: Caspase-3/7 induction in CHO-K1 cells by small molecules, qHTS cell viability counter screen (AID 1346979). Further: nearly all actives have a fitted effect of over 35% in size. The procedure, abridged: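 Cytotoxicity counter screen: CellTiter-Fluor added to compound-treated wild-type CHO-K1 cells at 16 h (37C, 5% CO2), fluorescence measured 1 h later; same wells as caspase-3/7 measurement.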
The nature of assay [13]: Caspase-3/7 induction in CHO-K1 cells by small molecules, qHTS assay (AID 1346980). Further: nearly all actives have a fitted effect of over 15% in size. The method, boiled down:
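Wild-type cells were seeded at 1,500 per well and settled 5 hr at 37 C, 5% CO2, then exposed to DMSO-dissolved compounds for 17 hr. Caspase-Glo 3/7 reagent was added, and luminescence was read after 30min at room temperature.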

Assay [14] in a line: Caspase-3/7 induction in HepG2 cells by small molecules, qHTS cell viability counter screen (AID 1346981). Further: series mostly up to about 92 µM; nearly all actives have a fitted effect of over 30% in size. The method, boiled down: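 In this quantitative HTS counter screen, compounds delivered in DMSO were left on unmodified HepG2 cells for 16 hr at 37 C. Viability was then determined fluorometrically with CellTiter-Fluor, in parallel with caspase-3/7 induction in the same wells.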

Assay [15] addresses Nuclear receptor subfamily 1 group I member 2 (Homo sapiens) (UniProt O75469). Briefly: Human pregnane X receptor (PXR) small molecule agonists, qHTS assay (AID 1346982). Further: nearly all actives have a fitted effect of over 35% in size. Further: potency means the concentration at half of the fitted maximal effect. The procedure, abridged:
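Reporter HepG2 cells expressing PXR-Luc are cultured in charcoal-stripped FBS (5%), treated with compounds for 24 hr at 37 C, and assayed by ONE-Glo luminescence after 30 min at room temperature.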

Assay [16] addresses Cytochrome P450 2D6 (Homo sapiens) (UniProt P10635). Description: Cytochrome P450 Family 2 Subfamily D Member 6 (CYP2D6) small molecule antagonists: luciferase reporter qHTS assay (AID 1671196). Further: series mostly up to about 120 µM; nearly all actives have a fitted effect of over 50% in size. The method, boiled down: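 Test chemicals meet CYP2D6 plus proluciferin substrate (10 min, RT); NADPH regenerating solution then drives turnover for 1 h. Detection reagent halts the reaction; luminescence measured after 20 min.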

Assay [17] in a line: Human pregnane X receptor (PXR) small molecule agonists, qHTS cell viability counter screen (AID 1346977). Further: nearly all actives have a fitted effect of over 50% in size. The procedure, abridged:
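Same-well viability read: CellTiter-Fluor added after 23 hr compound exposure, fluorescence measured 1 hr later. Cells were PXR-Luc HepG2 seeded at 2,000/well in 5% charcoal-stripped FBS medium, rested 5 hr before dosing at 37 C.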

A number with no mark means an inactive call. Inconclusive results are not listed. Calls of active or inactive are those of the source. Unless noted, the call rests on the fitted dose curve; in most records, active means well fitted curve in the direction sought with a large enough effect in the repeat runs; inconclusive means weak or mixed curves; inactive means no such curve, though single readings can be large; an effect the other way counts as inactive or inconclusive.
On the % scale 0 is the no-effect control and ±100 the full control effect.

Nuclear receptor subfamily 1 group I member 2 (Homo sapiens), sequence (O75469 whole entry, looked up): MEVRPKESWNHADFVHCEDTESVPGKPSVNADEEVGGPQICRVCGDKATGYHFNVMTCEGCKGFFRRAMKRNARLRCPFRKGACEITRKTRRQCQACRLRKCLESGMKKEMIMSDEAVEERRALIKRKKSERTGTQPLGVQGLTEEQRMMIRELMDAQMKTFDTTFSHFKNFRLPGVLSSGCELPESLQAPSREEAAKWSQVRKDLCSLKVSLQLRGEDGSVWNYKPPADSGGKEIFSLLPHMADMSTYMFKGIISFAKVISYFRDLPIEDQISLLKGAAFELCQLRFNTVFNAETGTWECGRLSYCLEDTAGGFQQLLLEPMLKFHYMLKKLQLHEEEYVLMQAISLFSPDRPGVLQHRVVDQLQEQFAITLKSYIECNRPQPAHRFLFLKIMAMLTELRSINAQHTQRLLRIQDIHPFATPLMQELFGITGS
Cytochrome P450 2D6 (Homo sapiens), sequence (P10635 whole entry, looked up): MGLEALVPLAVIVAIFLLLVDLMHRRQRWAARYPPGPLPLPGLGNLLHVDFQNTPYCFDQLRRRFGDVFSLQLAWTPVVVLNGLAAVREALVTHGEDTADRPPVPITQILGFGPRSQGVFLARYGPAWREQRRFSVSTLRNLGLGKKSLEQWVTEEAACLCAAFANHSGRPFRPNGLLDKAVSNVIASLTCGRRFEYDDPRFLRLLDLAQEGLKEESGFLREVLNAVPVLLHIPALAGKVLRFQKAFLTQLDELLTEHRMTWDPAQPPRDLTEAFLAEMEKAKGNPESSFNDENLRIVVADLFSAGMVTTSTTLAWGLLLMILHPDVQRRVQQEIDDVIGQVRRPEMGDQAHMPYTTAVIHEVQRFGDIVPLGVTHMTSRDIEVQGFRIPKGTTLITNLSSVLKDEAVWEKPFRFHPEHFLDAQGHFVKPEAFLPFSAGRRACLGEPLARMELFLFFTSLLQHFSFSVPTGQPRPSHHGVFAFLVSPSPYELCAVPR
Thyrotropin-releasing hormone receptor (Homo sapiens), sequence (P34981 whole entry, looked up): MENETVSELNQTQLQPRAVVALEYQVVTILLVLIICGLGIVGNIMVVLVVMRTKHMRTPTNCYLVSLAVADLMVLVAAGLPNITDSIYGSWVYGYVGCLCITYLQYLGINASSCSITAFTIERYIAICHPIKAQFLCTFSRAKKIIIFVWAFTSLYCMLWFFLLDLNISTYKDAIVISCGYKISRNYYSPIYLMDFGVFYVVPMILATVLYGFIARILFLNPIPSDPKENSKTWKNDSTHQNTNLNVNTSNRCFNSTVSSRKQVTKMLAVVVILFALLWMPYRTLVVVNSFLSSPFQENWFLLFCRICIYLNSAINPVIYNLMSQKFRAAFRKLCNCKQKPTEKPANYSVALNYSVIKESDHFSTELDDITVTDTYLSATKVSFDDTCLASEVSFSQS
Progesterone receptor (Homo sapiens), sequence (P06401 whole entry, looked up): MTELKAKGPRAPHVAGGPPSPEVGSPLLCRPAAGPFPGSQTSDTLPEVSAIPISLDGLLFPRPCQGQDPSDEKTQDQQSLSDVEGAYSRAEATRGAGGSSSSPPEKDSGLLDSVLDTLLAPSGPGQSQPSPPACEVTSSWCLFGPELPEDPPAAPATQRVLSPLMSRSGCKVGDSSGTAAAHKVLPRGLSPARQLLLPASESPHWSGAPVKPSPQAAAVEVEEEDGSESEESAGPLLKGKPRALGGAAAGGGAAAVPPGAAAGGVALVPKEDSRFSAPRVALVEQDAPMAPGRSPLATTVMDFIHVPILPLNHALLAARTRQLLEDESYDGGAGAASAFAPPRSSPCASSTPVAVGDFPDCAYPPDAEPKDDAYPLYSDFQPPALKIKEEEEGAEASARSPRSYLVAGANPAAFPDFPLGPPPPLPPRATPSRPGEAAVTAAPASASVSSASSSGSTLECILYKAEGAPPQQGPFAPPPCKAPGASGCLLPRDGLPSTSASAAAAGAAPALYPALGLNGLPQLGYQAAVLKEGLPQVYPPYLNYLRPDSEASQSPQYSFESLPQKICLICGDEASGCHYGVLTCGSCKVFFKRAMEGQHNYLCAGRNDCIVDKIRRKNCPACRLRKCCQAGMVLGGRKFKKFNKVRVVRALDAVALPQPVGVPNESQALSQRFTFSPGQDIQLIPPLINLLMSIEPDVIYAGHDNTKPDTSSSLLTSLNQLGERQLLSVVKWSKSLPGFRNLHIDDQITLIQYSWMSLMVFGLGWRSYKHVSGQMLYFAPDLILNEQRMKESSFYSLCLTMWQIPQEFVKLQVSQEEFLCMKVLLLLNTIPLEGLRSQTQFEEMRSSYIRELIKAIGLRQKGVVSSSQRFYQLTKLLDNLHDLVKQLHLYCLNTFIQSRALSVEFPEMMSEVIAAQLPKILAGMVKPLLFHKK

Take `COc1cc(Cl)ccc1Oc1ccc(Cl)cc1Cl`: the Potency entry in [1], in [2], in assay [4], in assay [5], in assay [6] and in assay [8] was “inactive” in each case. Further, the Potency result in [10], in assay [11], in assay [12], in assay [13], in [14] and in assay [16] was “inactive” throughout. The Potency in [3] was 8.39 µM (active); in assay [15], 26.5 µM (active). Further, the compound was classed as inactive in assay [7] and in [9].

`O=C(O)c1ccccc1Cl`: the Potency result in assay [1], in [2], in assay [3], in [4], in assay [5] and in assay [6] was “inactive” throughout. The Potency entry in assay [8], in assay [10], in [17], in assay [11], in assay [12] and in assay [14] was “inactive” throughout. For the same compound, the Potency entry in assay [15] is “inactive”. The compound was classed as inactive in [7] and in [9].

For the compound `CCCn1cnc2c1c(=O)n(CCCCC(C)=O)c(=O)n2C`, the Potency entry in assay [1], in assay [2], in assay [3], in [4], in assay [5] and in [6] was “inactive” throughout. The Potency result in assay [8], in assay [10], in assay [17], in assay [11], in assay [12] and in assay [13] was “inactive” in each case. Moreover, the Potency result in [14] and in assay [15] was “inactive” each time. The compound was classed as inactive in [7] and in assay [9].

On to `C/C(=C(\CCOP(=O)(O)O)SC(=O)c1ccccc1)N(C=O)Cc1cnc(C)nc1N`, for which the activity change, negative = cytotoxicity in [1] was 1.33% [at 8.39 µM]; in assay [4], 9.64% [at 8.39 µM]; in assay [5], -10.4% [at 8.39 µM]; in assay [7] it was 0.402% [at 6.97 µM]; in [17], 10.5% [at 8.39 µM]; in [12] it was 2.5% [at 8.39 µM]. In [14], the activity change, negative = cytotoxicity was 6.79% [at 8.39 µM]. Further, the activation is -0.857% [at 8.39 µM] in [2], 2.27% [at 6.97 µM] in assay [8] and -0.266% [at 5.23 µM] in [10]. Further, the activity change, negative = inhibition in [3] is 5.03% [at 8.39 µM]. Moreover, the viability change, negative = cytotoxic in [6] was 4.01% [at 6.97 µM]. For the same compound, in assay [9], the activity, negative = inhibition was -3.24% [at 4.65 µM]. Also, in assay [11], the caspase activation was 0.0207% [at 8.39 µM]. Besides, in assay [13], the caspase-3/7 activation was -0.786% [at 8.39 µM].

On to `OC[C@H]1O[C@@H](OCCc2ccc(O)cc2)[C@H](O)[C@@H](O)[C@@H]1O`, for which the Potency result in assay [1], in assay [2], in assay [3], in assay [4], in [5] and in [6] was “inactive” throughout. Also, the Potency entry in [8], in [10], in [17], in assay [11], in assay [12] and in assay [13] was “inactive” each time. The Potency entry in assay [14] and in assay [15] was “inactive” throughout. The result in [7] and in assay [9] was inactive.

Turning to `COC(C)OC`, the Potency result in [1], in assay [2], in assay [3], in assay [4], in assay [5] and in assay [6] was “inactive” throughout. Further, the Potency entry in assay [8], in [10], in assay [17], in [12], in assay [13] and in assay [14] was “inactive” each time. Besides, the Potency result in assay [15] and in assay [16] was “inactive” throughout. In addition, the compound was classed as inactive in assay [7] and in [9].

Turning to `CCCCC(CC)COC(=O)CCCCCCCCC(=O)OCC(CC)CCCC` (stereo unspecified), the Potency result in assay [1], in assay [2], in assay [3], in assay [4], in [5] and in assay [6] was “inactive” throughout. Further, the Potency result in assay [8], in assay [10], in [17], in [11], in assay [12] and in assay [13] was “inactive” throughout. For the same compound, the Potency result in assay [14], in [15] and in [16] was “inactive” throughout. Moreover, the compound was called inactive in [7] and in assay [9].
